Laboratory results: the supplement of paper PMC6555819

How the values were obtained:
Assay in all cases: PBM binding z-score (relative to random genomic background probes); higher = stronger binding; sequences stand for … in GC…GCGATTGACAGCGTAGAATGAAGG
[1] = test system: FXR:RXRa (NR concentration 270 nM, RXRa partner concentration 90 nM)
Procedure, shortened: (§1)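 Binding buffer was PBS pH 7.4 with 2% milk, 0.02% Triton X-100, 1 mM DTT, 0.2 mg/mL BSA and 0.4 mg/ml salmon testes DNA. In it, ligand-free nuclear receptor dimers were incubated 1 h on custom Agilent 4×180K protein-binding microarrays carrying double-stranded probes. Antibodies against each partner (one per run) detected binding, and z-scores were calculated against random background probes after regression normalization of scanned fluorescence.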

[2] = test system: LXRa:RXRa (NR concentration 270 nM, RXRa partner concentration 90 nM)
Procedure, shortened: as §1

[3] = test system: LXRa homodimer (NR concentration 270 nM)
Procedure, shortened: as §1

[4] = test system: LXRb:RXRa (NR concentration 270 nM, RXRa partner concentration 90 nM)
Procedure, shortened: as §1

[5] = test system: LXRb homodimer (NR concentration 270 nM)
Procedure, shortened: as §1

[6] = test system: PPARa:RXRa (NR concentration 270 nM, RXRa partner concentration 90 nM)
Procedure, shortened: as §1

[7] = test system: PPARg:RXRa (NR concentration 180 nM, RXRa partner concentration 90 nM)
Procedure, shortened: as §1

[8] = test system: PPARg:RXRa 270nM:90nM, anti-RXR (NR concentration 270 nM, RXRa partner concentration 90 nM)
Procedure, shortened: as §1

[9] = test system: PPARg:RXRa 30nM:10nM, anti-RXR (NR concentration 30 nM, RXRa partner concentration 10 nM)
Procedure, shortened: as §1

[10] = test system: PPARg:RXRa 90nM:30nM, anti-RXR (NR concentration 90 nM, RXRa partner concentration 30 nM)
Procedure, shortened: as §1

[11] = test system: PPARg:RXRa DBDmut IVT, anti-RXR (DBD mutation: RXRa K156A/R161A, NR concentration 270 nM, RXRa partner concentration 90 nM)
Procedure, shortened: as §1

[12] = test system: PPARg:RXRa IVT, anti-PPARg (NR concentration 270 nM, RXRa partner concentration 90 nM)
Procedure, shortened: as §1

[13] = test system: PPARg DBDmut:RXRa IVT, anti-PPARg (DBD mutation: PPARg1 K132A/R137A, NR concentration 270 nM, RXRa partner concentration 90 nM)
Procedure, shortened: as §1

[14] = test system: PPARg DBDmut IVT, anti-PPARg (DBD mutation: PPARg1 K132A/R137A, NR concentration 270 nM)
Procedure, shortened: as §1

[15] = test system: PPARg homodimer (NR concentration 180 nM)
Procedure, shortened: as §1

[16] = test system: PXR:RXRa (NR concentration 270 nM, RXRa partner concentration 90 nM)
Procedure, shortened: as §1

[17] = test system: PXR homodimer (NR concentration 270 nM)
Procedure, shortened: as §1

[18] = test system: RARa:RXR (NR concentration 270 nM, RXRa partner concentration 90 nM)
Procedure, shortened: as §1

[19] = test system: RARa homodimer (NR concentration 270 nM)
Procedure, shortened: as §1

[20] = test system: RARb:RXRa (NR concentration 270 nM, RXRa partner concentration 90 nM)
Procedure, shortened: as §1

Row | Sequence | PBM binding z-score [1] | PBM binding z-score [2] | PBM binding z-score [3] | PBM binding z-score [4] | PBM binding z-score [5] | PBM binding z-score [6] | PBM binding z-score [7] | PBM binding z-score [8] | PBM binding z-score [9] | PBM binding z-score [10] | PBM binding z-score [11] | PBM binding z-score [12] | PBM binding z-score [13] | PBM binding z-score [14] | PBM binding z-score [15] | PBM binding z-score [16] | PBM binding z-score [17] | PBM binding z-score [18] | PBM binding z-score [19] | PBM binding z-score [20]
1 | ATCTCTAGGTAAGACTCAGTTGAGTGAAGAACGC | 0.19 | 0.256 | -0.143 | 0.303 | 0.234 | -0.0553 | 0.0512 | 0.121 | -0.116 | -0.195 | 1.79 | 0.839 | 0.212 | 0.517 | 0.307 | -0.135 | 0.188 | -0.38 | 0.696 | 0.11
2 | TTACCAAGGAGAAAGGTCGTTGATGCACGCCTTG | 1.02 | 1.35 | 0.0075 | 1.32 | -0.338 | 2.37 | 2.36 | 4.03 | 2.56 | 3.74 | 0.0947 | 0.908 | 0.246 | 0.131 | 0.653 | 1.82 | -0.00641 | 2.12 | -0.114 | 1.5
3 | AATACAGGGTCATCGTAGGACAGAGTACGCACAG | 7.26 | 6.53 | 2.99 | 4.91 | 1.66 | 5.73 | 6.66 | 6.04 | 3.07 | 4.95 | 2.91 | 4.34 | 1.42 | 1.38 | 2.54 | 4.92 | 0.871 | 4.82 | 0.937 | 4.22
4 | TAGCCTAGGTCATTGGGCCGGTATAGTACGCATC | 4.26 | 2.99 | 0.765 | 2.23 | 0.429 | 3.43 | 2.46 | 2.72 | 0.313 | 1.53 | 1.71 | 3.19 | 0.219 | -0.308 | 0.812 | 1.39 | -0.428 | 1.95 | -0.0602 | 3.48
5 | CCTCGGAGGACAGAAGGCCAGAGCTGTCCGCTTT | -0.543 | -0.556 | -1.17 | -1.28 | -1.6 | -1.15 | -0.739 | -1.08 | -1.21 | -1.06 | -0.668 | -1.07 | -2.21 | -1.68 | -0.167 | -0.524 | -1.34 | -0.34 | -0.862 | 0.374
6 | CGAACTAGGTCATTGACAGGCCAGTGAATAGTAA | 4.02 | 2.69 | -0.0414 | 1.9 | -0.365 | 4.67 | 7.02 | 6.4 | 3.9 | 5.91 | 8.3 | 7.98 | 0.866 | 1.34 | 1.29 | 1.34 | -0.173 | 2.06 | -0.0851 | 3.64
7 | CCAGACATGTGAAAGGTAACTCAGTCTGGTACGC | -0.293 | -0.0217 | 0.0919 | 0.07 | 0.186 | 1.02 | 1.63 | 2.44 | 0.62 | 2.1 | 0.121 | 0.275 | -0.125 | 0.223 | 0.969 | 0.118 | -0.196 | 0.553 | 0.138 | 0.186
8 | GTAACGAGGGCAAAGTTGATAGCATCTGTCGACG | 1.48 | 1.29 | -0.238 | 1.17 | 0.169 | 4.2 | 7.58 | 7.24 | 6.77 | 7.65 | 4.16 | 4.69 | 0.947 | 0.296 | 0.574 | 1.36 | 0.402 | 1.77 | 0.268 | 2.36
9 | ACTATTAGTTGACTTAGGGCAGCCGATACGACGC | -0.0135 | -0.0603 | 0.0917 | -0.372 | 0.721 | -0.383 | 0.697 | 0.151 | -0.128 | 0.0745 | 0.0635 | 0.0175 | 1.35 | 0.429 | -0.15 | -0.251 | -0.115 | -0.045 | 0.705 | 0.758
10 | AGAATGAGGTTATTAAGATCACGGAATTGCGGTC | 1.57 | 1.78 | 0.215 | 1.57 | 0.0573 | 3.18 | 1.99 | 2.7 | 0.647 | 1.6 | 3.48 | 3.23 | 1.05 | 1.25 | 1.1 | 1.55 | 1.01 | 1.86 | 0.114 | 1.43
11 | CCGACTGGGGCATAGGTTACCATACTCAGTACGA | -0.122 | -0.0807 | -0.232 | 0.581 | -1.1 | 3.58 | 8.18 | 7.34 | 6.9 | 7.37 | 2.91 | 4.3 | -0.132 | -0.537 | 0.866 | 0.141 | -0.441 | 0.637 | -0.24 | 0.735
12 | CCTAGTTAGTCAGGAGGTCACACACCGGATATGA | 3.41 | 3.69 | 2.46 | 3.68 | 1.17 | 4.29 | 2.42 | 3.19 | 1.24 | 2.16 | 1.08 | 2.35 | 1.22 | 0.693 | 3.69 | 4.33 | 1.96 | 4.59 | 2.45 | 3.69
13 | CTCGAAAGGTCGGATGAGGTGAGTATACGGATAA | 2.61 | 2.09 | 0.0368 | 1.69 | -0.334 | 3.17 | 1.02 | 1.66 | 0.432 | 0.958 | 0.154 | 0.983 | 0.973 | -0.0346 | 0.968 | 3.55 | -0.0327 | 2.62 | 0.562 | 3.32
14 | TCATATAGGTAATACGGGTGAAAGTCGGCATCTA | 0.703 | 0.697 | 0.104 | 0.839 | 0.196 | 1.79 | 1.31 | 2.56 | 3.81 | 3.07 | 3.97 | 3.5 | 0.9 | 0.874 | 0.552 | 0.662 | 0.363 | 1.01 | 1.49 | 0.495
15 | TCAGACAGGTGAAGGTAACACAGGTACGCAGTCG | 1.04 | 1.17 | 0.113 | 1.01 | 0.0867 | 1.53 | 1.29 | 2.67 | 3.9 | 3.28 | 2.57 | 1.37 | -0.146 | 0.0418 | 1.19 | 1.02 | 0.463 | 1.28 | 0.787 | 1.32
